In all, about 5,500 compounds went through this assay and about 2,000 (36%) were called active. Another 18% or so got no clear call; they are omitted. This is one part of the list. Values without a mark were called inactive. Rule as the data show it: active = normalized growth mostly below about 0.91 (no sharp cut-off); inconclusive = no clear call, values can overlap the other calls; inactive = mostly above about 0.92.
Assay: chemical genetic growth profiling, strain panel (AID 1159580);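 also: tested at 20 µM; growth read once vehicle control cultures reached saturation at 30 °C; 1 = growth at the plate median or of vehicle wells; lower values mean less growth of the strain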
Conditions: growth OD

S=C=NCc1ccccc1
normalized growth (S. cerevisiae deletion strains, locus YJR075W, strain HOC1, stronger effect = lower value): 0.0711 (active) | normalized growth (S. cerevisiae deletion strains, locus YKL009W, strain mrt4, stronger effect = lower value): 0.0801 (active) | normalized growth (S. cerevisiae deletion strains, locus YKL068W, stronger effect = lower value): 0.107 (active) | normalized growth (S. cerevisiae deletion strains, locus YKL085W, strain MDH1 (second series), stronger effect = lower value): 0.0485 (active) | normalized growth (S. cerevisiae deletion strains, locus YKL085W, strain MDH1, stronger effect = lower value): 0.0485 (active) | normalized growth (S. cerevisiae deletion strains, locus YKL160W, strain elf1, stronger effect = lower value): 0.0853 (active) | normalized growth (S. cerevisiae deletion strains, locus YKL190W, strain CNB1, stronger effect = lower value): 0.0505 (active) | normalized growth (S. cerevisiae deletion strains, locus YKR001C, strain vps1, stronger effect = lower value): 0.0646 (active) | normalized growth (S. cerevisiae deletion strains, locus YKR026C, strain gcn3, stronger effect = lower value): 0.0866 (active) | normalized growth (S. cerevisiae deletion strains, locus YKR091W, strain srl3, stronger effect = lower value): 0.0761 (active) | normalized growth (S. cerevisiae deletion strains, locus YLL001W, strain dnm1, stronger effect = lower value): 0.133 (active) | normalized growth (S. cerevisiae deletion strains, locus YLL026W, stronger effect = lower value): 0.0653 (active) | normalized growth (S. cerevisiae deletion strains, locus YLL041C, strain sdh2, stronger effect = lower value): 0.0963 (active) | normalized growth (S. cerevisiae deletion strains, locus YLR027C, strain aat2, stronger effect = lower value): 0.0701 (active) | normalized growth (S. cerevisiae deletion strains, locus YLR039C, strain RIC1, stronger effect = lower value): 0.095 (active) | normalized growth (S. cerevisiae deletion strains, locus YLR058C, strain SHM2, stronger effect = lower value): 0.0484 (active) | normalized growth (S. cerevisiae deletion strains, locus YLR102C, strain apc9, stronger effect = lower value): 0.0598 (active) | normalized growth (S. cerevisiae deletion strains, locus YLR113W, strain HOG1, stronger effect = lower value): 0.303 (active) | normalized growth (S. cerevisiae deletion strains, locus YLR221C, strain rsa3, stronger effect = lower value): 0.0763 (active) | normalized growth (S. cerevisiae deletion strains, locus YLR258W, strain gsy2, stronger effect = lower value): 0.0685 (active) | normalized growth (S. cerevisiae deletion strains, locus YLR262C, strain YPT6 (second series), stronger effect = lower value): 0.338 (active) | normalized growth (S. cerevisiae deletion strains, locus YLR262C, strain YPT6, stronger effect = lower value): 0.107 (active) | normalized growth (S. cerevisiae deletion strains, locus YLR268W, strain sec22, stronger effect = lower value): 0.0685 (active) | normalized growth (S. cerevisiae deletion strains, locus YLR320W, strain mms22, stronger effect = lower value): 0.126 (active) | normalized growth (S. cerevisiae deletion strains, locus YLR330W, strain CHS5, stronger effect = lower value): 0.0521 (active) | normalized growth (S. cerevisiae deletion strains, locus YLR342W, strain FKS1 (second series), stronger effect = lower value): 0.0771 (active) | normalized growth (S. cerevisiae deletion strains, locus YLR342W, strain FKS1, stronger effect = lower value): 0.129 (active) | normalized growth (S. cerevisiae deletion strains, locus YLR357W, strain rsc2, stronger effect = lower value): 0.208 (active) | normalized growth (S. cerevisiae deletion strains, locus YLR370C, strain arc18, stronger effect = lower value): 0.2 (active) | normalized growth (S. cerevisiae deletion strains, locus YLR371W, strain rom2, stronger effect = lower value): 0.0645 (active) | normalized growth (S. cerevisiae deletion strains, locus YLR384C, strain iki3, stronger effect = lower value): 0.101 (active) | normalized growth (S. cerevisiae deletion strains, locus YLR418C, strain cdc73, stronger effect = lower value): 0.105 (active) | normalized growth (S. cerevisiae deletion strains, locus YML016C, strain PPZ1, stronger effect = lower value): 0.0508 (active) | normalized growth (S. cerevisiae deletion strains, locus YML032C, strain rad52, stronger effect = lower value): 0.068 (active) | normalized growth (S. cerevisiae deletion strains, locus YML120C, strain ndi1, stronger effect = lower value): 0.0743 (active) | normalized growth (S. cerevisiae deletion strains, locus YML124C, strain tub3, stronger effect = lower value): 0.0581 (active) | normalized growth (S. cerevisiae deletion strains, locus YMR058W, strain fet3, stronger effect = lower value): 0.102 (active) | normalized growth (S. cerevisiae deletion strains, locus YMR078C, strain ctf18, stronger effect = lower value): 0.0763 (active) | normalized growth (S. cerevisiae deletion strains, locus YMR125W, strain sto1, stronger effect = lower value): 0.118 (active) | normalized growth (S. cerevisiae deletion strains, locus YMR129W, stronger effect = lower value): 0.115 (active) | normalized growth (S. cerevisiae deletion strains, locus YMR205C, strain PFK2, stronger effect = lower value): 0.175 (active) | normalized growth (S. cerevisiae deletion strains, locus YMR223W, strain ubp8, stronger effect = lower value): 0.0652 (active) | normalized growth (S. cerevisiae deletion strains, locus YMR231W, strain pep5, stronger effect = lower value): 0.159 (active) | normalized growth (S. cerevisiae deletion strains, locus YMR263W, strain SAP30, stronger effect = lower value): 0.0638 (active) | normalized growth (S. cerevisiae deletion strains, locus YMR307W, strain GAS1, stronger effect = lower value): 0.128 (active) | normalized growth (S. cerevisiae deletion strains, locus YNL067W, strain RPL9B, stronger effect = lower value): 0.0559 (active) | normalized growth (S. cerevisiae deletion strains, locus YNL071W, strain lat1, stronger effect = lower value): 0.0773 (active) | normalized growth (S. cerevisiae deletion strains, locus YNL128W, strain TEP1, stronger effect = lower value): 0.061 (active) | normalized growth (S. cerevisiae deletion strains, locus YNL153C, strain GIM3, stronger effect = lower value): 0.0485 (active) | normalized growth (S. cerevisiae deletion strains, locus YNL183C, strain NPR1, stronger effect = lower value): 0.784 (active) | normalized growth (S. cerevisiae deletion strains, locus YNL209W, strain ssb2, stronger effect = lower value): 0.172 (active) | normalized growth (S. cerevisiae deletion strains, locus YNL233W, strain BNI4, stronger effect = lower value): 0.054 (active) | normalized growth (S. cerevisiae deletion strains, locus YNL248C, strain rpa49, stronger effect = lower value): 0.0817 (active) | normalized growth (S. cerevisiae deletion strains, locus YNL250W, strain rad50, stronger effect = lower value): 0.0774 (active) | normalized growth (S. cerevisiae deletion strains, locus YNL271C, strain bni1, stronger effect = lower value): 0.0636 (active) | normalized growth (S. cerevisiae deletion strains, locus YNL298W, strain CLA4, stronger effect = lower value): 0.0658 (active) | normalized growth (S. cerevisiae deletion strains, locus YNL307C, strain MCK1, stronger effect = lower value): 0.109 (active) | normalized growth (S. cerevisiae deletion strains, locus YNL322C, strain KRE1 (second series), stronger effect = lower value): 0.0969 (active) | normalized growth (S. cerevisiae deletion strains, locus YNL322C, strain KRE1, stronger effect = lower value): 0.0496 (active) | normalized growth (S. cerevisiae deletion strains, locus YNR049C, strain mso1, stronger effect = lower value): 0.0995 (active) | normalized growth (S. cerevisiae deletion strains, locus YNR052C, strain pop2, stronger effect = lower value): 0.0721 (active) | normalized growth (S. cerevisiae deletion strains, locus YOL006C, strain TOP1, stronger effect = lower value): 0.101 (active) | normalized growth (S. cerevisiae deletion strains, locus YOL012C, strain htz1): 0.273 | normalized growth (S. cerevisiae deletion strains, locus YOL147C, strain pex11, stronger effect = lower value): 0.0554 (active) | normalized growth (S. cerevisiae deletion strains, locus YOR001W, strain rrp6, stronger effect = lower value): 0.0775 (active) | normalized growth (S. cerevisiae deletion strains, locus YOR061W, strain CKA2, stronger effect = lower value): 0.0465 (active) | normalized growth (S. cerevisiae deletion strains, locus YOR069W, strain VPS5, stronger effect = lower value): 0.048 (active) | normalized growth (S. cerevisiae deletion strains, locus YOR070C, strain gyp1, stronger effect = lower value): 0.106 (active) | normalized growth (S. cerevisiae deletion strains, locus YOR080W, strain dia2, stronger effect = lower value): 0.169 (active) | normalized growth (S. cerevisiae deletion strains, locus YOR083W, strain WHI5, stronger effect = lower value): 0.0989 (active) | normalized growth (S. cerevisiae deletion strains, locus YOR106W, strain vam3, stronger effect = lower value): 0.115 (active) | normalized growth (S. cerevisiae deletion strains, locus YOR136W, strain idh2, stronger effect = lower value): 0.0696 (active) | normalized growth (S. cerevisiae deletion strains, locus YOR144C, strain elg1, stronger effect = lower value): 0.0548 (active) | normalized growth (S. cerevisiae deletion strains, locus YOR184W, strain ser1, stronger effect = lower value): 0.0749 (active) | normalized growth (S. cerevisiae deletion strains, locus YOR231W, strain MKK1, stronger effect = lower value): 0.183 (active) | normalized growth (S. cerevisiae deletion strains, locus YOR265W, strain rbl2, stronger effect = lower value): 0.081 (active) | normalized growth (S. cerevisiae deletion strains, locus YOR270C, strain vph1, stronger effect = lower value): 0.135 (active) | normalized growth (S. cerevisiae deletion strains, locus YOR290C, strain snf2, stronger effect = lower value): 0.0951 (active) | normalized growth (S. cerevisiae deletion strains, locus YOR316C, strain cot1, stronger effect = lower value): 0.0582 (active) | normalized growth (S. cerevisiae deletion strains, locus YPL051W, strain arl3, stronger effect = lower value): 0.0938 (active) | normalized growth (S. cerevisiae deletion strains, locus YPL055C, strain LGE1, stronger effect = lower value): 0.0848 (active) | normalized growth (S. cerevisiae deletion strains, locus YPL078C, strain atp4, stronger effect = lower value): 0.0881 (active) | normalized growth (S. cerevisiae deletion strains, locus YPL106C, strain sse1, stronger effect = lower value): 0.222 (active) | normalized growth (S. cerevisiae deletion strains, locus YPL240C, strain hsp82, stronger effect = lower value): 0.0863 (active) | normalized growth (S. cerevisiae deletion strains, locus YPL241C, strain CIN2, stronger effect = lower value): 0.0506 (active) | normalized growth (S. cerevisiae deletion strains, locus YPL256C, strain CLN2, stronger effect = lower value): 0.219 (active) | normalized growth (S. cerevisiae deletion strains, locus YPR119W, strain clb2, stronger effect = lower value): 0.0611 (active) | normalized growth (S. cerevisiae deletion strains, locus YPR141C, strain kar3, stronger effect = lower value): 0.0705 (active) | normalized growth (S. cerevisiae deletion strains, locus YPR163C, strain tif3, stronger effect = lower value): 0.07 (active) | normalized growth (S. cerevisiae deletion strains, locus YPR167C, strain met16, stronger effect = lower value): 0.0606 (active) | normalized growth (S. cerevisiae deletion strains, strain wtn01, stronger effect = lower value): 0.0609 (active) | normalized growth (S. cerevisiae strains, strain wild type, stronger effect = lower value): 0.0473 (active)

Reference: PubChem BioAssay AID1159580 (chemical genetic matrix, 2015)
